A short description of assay [1]: NCI Yeast Anticancer Drug Screen. Data for the rad50 strain (AID 155).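 Also: 0% = growth of vehicle-only cultures of the same strain.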 The note with it: S. cerevisiae rad50 strain growth inhibition, active compounds read high. In outline:
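Readout: growth inhibition relative to vehicle-treated cultures. Compound exposure was carried out in a genetically defined yeast strain deficient in DNA damage repair.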

Assay [2] can be described thus: NCI Yeast Anticancer Drug Screen. Data for the mec2-1 strain (AID 157). The note with it: S. cerevisiae mec2-1 strain, active compounds read high. In outline:
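Test agents were screened against the mec2-1 yeast strain, with defined DNA repair or cell cycle alteration. Growth was scored as inhibition against vehicle-only controls.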

A short description of assay [3]: NCI Yeast Anticancer Drug Screen. Data for the sgs1 mgt1 strain (AID 161).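 Also: 0% = growth of cultures given vehicle only.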 The note with it: S. cerevisiae sgs1 mgt1 strain, active compounds read high. The method in brief:
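Mutant yeast exposed to compound; growth scored against vehicle-only wells.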

Assay [4] can be described thus: NCI Yeast Anticancer Drug Screen. Data for the cln2 rad14 strain (AID 165).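 Also: 0% = growth equal to vehicle treated cultures.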 The note with it: S. cerevisiae cln2 rad14 strain, active compounds read high. In outline: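 Growth of compound-exposed yeast (cln2 rad14 genotype) measured and expressed as inhibition relative to vehicle.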
Assay [5] in a line: NCI Yeast Anticancer Drug Screen. Data for the bub3 strain (AID 167). The note with it: S. cerevisiae bub3 mutant strain, active compounds read high. In outline: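 Readout: yeast growth inhibition, expressed relative to vehicle-only wells. The test organism is a mutant strain from a panel with lesions in DNA repair or checkpoint genes.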
The nature of assay [6]: NCI Yeast Anticancer Drug Screen. Data for the mlh1 rad18 strain (AID 175). The note with it: S. cerevisiae mlh1 rad18 strain growth inhibition, active compounds read high. In outline:
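In this whole-cell yeast screen, a strain with altered DNA damage repair is challenged with compound, and its growth is measured against matched vehicle-treated controls.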

Setting [7] is: at 5.0 µM (retest, dose inferred, filed as 0.5).
Where [8] appears, read: at 50.0 µM (retest, dose inferred, filed as 5.0).

Growth inhibition data for eight compounds are collected here from PubChem BioAssay (NCI).

The structures appear in SMILES notation. The panel holds about 79,000 compounds, 15% with a hit somewhere; the sample as a whole holds those more often. Values without a mark were called inactive. Calls of active or inactive are those of the source. Rule as the data show it: active = growth inhibition above about 70%; inactive = the rest.

For `Cc1c(O)ccc(C(=O)CCl)c1O`, the growth inhibition in assay [1] (setting [7]) was -147%; in assay [1] (setting [8]) it was 38%; in assay [1] (at 50.0 µM), 58.8%; in assay [2] (setting [7]), -44%; in assay [2] (setting [8]), 5%; in assay [2] (at 50.0 µM), 61.6%. Besides, the growth inhibition in assay [3] (setting [7]) is -53%; in assay [3] (setting [8]), 42%; in assay [3] (at 50.0 µM) it was 60.4%; in assay [4] (setting [7]), -55%; in assay [4] (setting [8]), -11%; in assay [4] (at 50.0 µM), 12.9%. Also, the growth inhibition is -69% in assay [5] (setting [7]); -3% in assay [5] (setting [8]); 41.4% in assay [5] (at 50.0 µM); -111% in assay [6] (setting [7]); 33% in assay [6] (setting [8]); 68.3% in assay [6] (at 50.0 µM).
Regarding `CC(=O)Oc1ccc2cc(-c3ccccc3OC(C)=O)c(=O)oc2c1`, the growth inhibition in assay [1] (setting [7]) was 12%; in assay [1] (setting [8]), 23%; in assay [1] (at 50.0 µM), 48.1%; in assay [2] (setting [7]), -11%; in assay [2] (setting [8]) it was -15%; in assay [2] (at 50.0 µM), 43.7%. In addition, the growth inhibition in assay [3] (setting [7]) was 3%; in assay [3] (setting [8]), 30%; in assay [3] (at 50.0 µM) it was 77.2% (active); in assay [4] (setting [7]), -6%; in assay [4] (setting [8]), 31%; in assay [4] (at 50.0 µM) it was 30.2%. Moreover, the growth inhibition in assay [5] (setting [7]) is -15%; in assay [5] (setting [8]) it was 8%; in assay [5] (at 50.0 µM) it was 57.8%; in assay [6] (setting [7]), 12%; in assay [6] (setting [8]), 0%; in assay [6] (at 50.0 µM) it was 74.5% (active).
On to `O=C1/C(=C\c2ccc(Cl)cc2Cl)Sc2scc(-c3cccc([N+](=O)[O-])c3)[n+]21`, for which the growth inhibition in assay [1] (setting [7]) was 17%; in assay [1] (setting [8]), 98% (active); in assay [1] (at 50.0 µM) it was 85.6% (active); in assay [2] (setting [7]), 36%; in assay [2] (setting [8]) it was 99% (active); in assay [2] (at 50.0 µM) it was 86.1% (active). The growth inhibition in assay [3] (setting [7]) is 69%; in assay [3] (setting [8]), 98% (active); in assay [3] (at 50.0 µM), 89.9% (active); in assay [4] (setting [7]), 28%; in assay [4] (setting [8]) it was 97% (active); in assay [4] (at 50.0 µM), 88.5% (active). For the same compound, the growth inhibition in assay [5] (setting [7]) was 96% (active); in assay [5] (setting [8]) it was 97% (active); in assay [5] (at 50.0 µM) it was 85.5% (active); in assay [6] (setting [7]), 23%; in assay [6] (setting [8]), 99% (active); in assay [6] (at 50.0 µM), 90.9% (active).
Take `O=P1(N2CCCCC2)N(Cc2ccc(Cl)cc2)CCCN1Cc1ccc(Cl)cc1`: the growth inhibition was 59% in assay [1] (setting [7]); 96% (active) in assay [1] (setting [8]); 82% (active) in assay [1] (at 50.0 µM); 65% in assay [2] (setting [7]); 97% (active) in assay [2] (setting [8]); 51.5% in assay [2] (at 50.0 µM). Moreover, the growth inhibition in assay [3] (setting [7]) was 11%; in assay [3] (setting [8]) it was 97% (active); in assay [3] (at 50.0 µM), 29.1%; in assay [4] (setting [7]), 31%; in assay [4] (setting [8]), 96% (active); in assay [4] (at 50.0 µM), 63.2%. Moreover, the growth inhibition was 49% in assay [5] (setting [7]); 96% (active) in assay [5] (setting [8]); 6.75% in assay [5] (at 50.0 µM); 69% in assay [6] (setting [7]); 90% (active) in assay [6] (setting [8]); 76.8% (active) in assay [6] (at 50.0 µM).
On to `CN(C)c1ccccc1CC(c1c[nH]c2ccccc12)c1c[nH]c2ccccc12`, for which the growth inhibition was 82% (active) in assay [1] (setting [7]); 90% (active) in assay [1] (setting [8]); 84.8% (active) in assay [1] (at 50.0 µM); 73% (active) in assay [2] (setting [7]); 93% (active) in assay [2] (setting [8]); 89.5% (active) in assay [2] (at 50.0 µM). Besides, the growth inhibition in assay [3] (setting [7]) was 67%; in assay [3] (setting [8]) it was 91% (active); in assay [3] (at 50.0 µM) it was 87.6% (active); in assay [4] (setting [7]), 50%; in assay [4] (setting [8]), 94% (active); in assay [4] (at 50.0 µM) it was 86.2% (active). Besides, the growth inhibition is 66% in assay [5] (setting [7]); 91% (active) in assay [5] (setting [8]); 85.2% (active) in assay [5] (at 50.0 µM); 92% (active) in assay [6] (setting [7]); 87% (active) in assay [6] (setting [8]); 82% (active) in assay [6] (at 50.0 µM).
Turning to `CC(C)c1ccc2c(c1)CCC1C(C)(CNC(=O)S)CCCC21C.[Zn+2]` (centres undefined), the growth inhibition was 9% in assay [1] (setting [7]); 13% in assay [1] (setting [8]); -8.15% in assay [1] (at 50.0 µM); 8% in assay [2] (setting [7]); 30% in assay [2] (setting [8]); 46.8% in assay [2] (at 50.0 µM). Further, the growth inhibition in assay [3] (setting [7]) is 5%; in assay [3] (setting [8]), 40%; in assay [3] (at 50.0 µM) it was -10.6%; in assay [4] (setting [7]), 10%; in assay [4] (setting [8]), 4%; in assay [4] (at 50.0 µM), 38.5%. Moreover, the growth inhibition is 6% in assay [5] (setting [7]); 35% in assay [5] (setting [8]); 2% in assay [5] (at 50.0 µM); 5% in assay [6] (setting [7]); 29% in assay [6] (setting [8]); -10.6% in assay [6] (at 50.0 µM).
Take `COc1ccc(OC2OC(COC(c3ccccc3)(c3ccc(OC)cc3)c3ccc(OC)cc3)C(O)C(O)C2O)cc1` (centres undefined): the growth inhibition in assay [1] (setting [7]) is 4%; in assay [1] (setting [8]), 98% (active); in assay [1] (at 50.0 µM), 97.5% (active); in assay [2] (setting [7]), -10%; in assay [2] (setting [8]), 98% (active); in assay [2] (at 50.0 µM), 97% (active). In addition, the growth inhibition in assay [3] (setting [7]) was 9%; in assay [3] (setting [8]), 69%; in assay [3] (at 50.0 µM), 98.1% (active); in assay [4] (setting [7]) it was 11%; in assay [4] (setting [8]), 98% (active); in assay [4] (at 50.0 µM), 97.6% (active). In addition, the growth inhibition in assay [5] (setting [7]) is 4%; in assay [5] (setting [8]) it was 99% (active); in assay [5] (at 50.0 µM), 95.5% (active); in assay [6] (setting [7]), -11%; in assay [6] (setting [8]), 98% (active); in assay [6] (at 50.0 µM), 96.7% (active).
Turning to `COc1ccc(C(=O)Nc2ccccc2OC)cc1`, the growth inhibition in assay [1] (setting [7]) was 5%; in assay [1] (setting [8]), 8%; in assay [1] (at 50.0 µM) it was 3.45%; in assay [2] (setting [7]) it was -13%; in assay [2] (setting [8]), -29%; in assay [2] (at 50.0 µM), 12.2%. For the same compound, the growth inhibition in assay [3] (setting [7]) is 4%; in assay [3] (setting [8]), 10%; in assay [3] (at 50.0 µM), 15.1%; in assay [4] (setting [7]), 6%; in assay [4] (setting [8]), 17%; in assay [4] (at 50.0 µM) it was 19.1%. Also, the growth inhibition in assay [5] (setting [7]) is 6%; in assay [5] (setting [8]) it was 20%; in assay [5] (at 50.0 µM), 10.7%; in assay [6] (setting [7]) it was 18%; in assay [6] (setting [8]), 23%; in assay [6] (at 50.0 µM), 9.5%.
